Screening data (PubChem BioAssay)
PNC inhibitor = perinucleolar compartment assembly inhibition; PC3M PTB-GFP, PNC prevalence imaging, 16 h; active compounds read low; activity change (PNC), negative = inhibition, % at 10 µM; 3.1% of 140,000 active;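 active = readout at or below -70, meaning at least 70% loss of cells showing the perinucleolar compartment, a nuclear body marking cancer cells; inconclusive = readout between -30 and a set limit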;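 also: plate controls were DMSO wells for no effect and camptothecin positive control wells for full effect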
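PC3M cells stably expressing PTB-GFP, 750–1000 cells/well, treated 16 h at 37 °C with compound (23 nl of library stock), in duplicate. After paraformaldehyde fixation and Hoechst stain, imaged at 20x; PNC prevalence scored by image analysis.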
IMPase inh = membrane-permeable compound that blocks inositol monophosphatase; 120,000 tested, under 10 active; CHO-M1 cells, IP1 accumulation, HTRF TR-FRET ratio; inhibition (IP1 accumulation), % at 46.1 µM; AID 901; P97697; active = well fitted curve in the direction sought with a large enough effect in the signal ratio, not every such curve was filed as active; inconclusive = small, poorly fitted or top-dose-only effect, or a change in a side signal; inactive = no such curve, though single readings can be large or run the other way; the % refers to the signal ratio;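 also: cells stimulated with carbachol in lithium chloride buffer; plate controls were DMSO basal wells for no effect and reference inhibitor wells for full effect; higher means more IMPase inhibition seen as more IP1 and lower FRET ratio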
Target sequence (P97697 whole entry, looked up): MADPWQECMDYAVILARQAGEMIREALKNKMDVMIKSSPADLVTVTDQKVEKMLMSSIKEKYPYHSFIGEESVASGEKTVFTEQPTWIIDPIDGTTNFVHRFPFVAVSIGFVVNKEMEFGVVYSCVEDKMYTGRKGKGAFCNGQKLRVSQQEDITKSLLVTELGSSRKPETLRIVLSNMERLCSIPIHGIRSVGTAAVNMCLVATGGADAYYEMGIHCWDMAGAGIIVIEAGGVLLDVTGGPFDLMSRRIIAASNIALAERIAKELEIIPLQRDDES
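CHO-M1 cells (CHO stably expressing M1 receptor), compound up to 46 uM final, stimulated with carbachol (50 uM as added) in buffer with 50mM LiCl, pH 7.4, 30 min at 37C. Cytosolic IP1 read by TR-FRET; AC50 from Hill fits.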
LMNA splice mod = modulators of lamin A splicing; HeLa LMNA splicing GFP/RFP minigene ratio, 48 h; Potency, µM (top dose mostly 46.1 µM), for the others: at the highest dose ratio change, negative = inhibition, most hits filed as inhibitors; 0.01% of 200,000 active; active = well fitted inhibition curve with a large enough effect in the signal ratio, with a control signal flat, not every such curve was filed as active; inconclusive = small, poorly fitted or top-dose-only effect, or effect the other way, or a change in a side signal; the % refers to the signal ratio; also: potency is read from the fitted curve at half-maximal effect
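S3 HeLa stable clones carrying a lamin A-EGFP splicing minigene plus DsRed2 were seeded at 600 cells/well in Opti-MEM with 2% FBS, pin-dosed and incubated 48 h at 37°C. Acumen cytometry (488 nm) gave the GFP/RFP total-intensity ratio.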
Starred values were filed as active, the others as inactive; ? = inconclusive; . = no result given; [ ] = dose if it differs, or a comment. Many of the other results were omitted from the sample, so hits are more common in it than they were. Unless noted, % is scaled to controls: 0 for no effect and ±100 for the full control effect.

SMILES	PNC inhibitor	IMPase inh	LMNA splice mod
O=C(COc1ccccc1F)NCc1ccc(-n2cccc2)cc1	.	.	1.4%[9.22 µM]
CNc1cc(-n2nc(C)cc2-c2ccccc2)ncn1	-8.5	5.6	-13.0%
COc1cccc(NS(=O)(=O)c2cc(C)sc2C)c1	-100.0*	-3.8	?
CCCN(CCC)C(=O)C1CC(=O)OC12CCCCC2 (stereo not given)	.	.	9.1%[46 µM]
COc1ccc(OCC(=O)NNC(=O)c2cccs2)cc1	53.3	-0.2	15.2%
Cn1cc(C(=O)c2ccc(Cl)cc2)cc1-c1nc2ccccc2n1C	28.8	8.7	?
CN(CC(=O)Nc1ccccc1Cl)S(=O)(=O)c1ccc(C(=O)N2CCOCC2)s1	.	.	17.3%[46 µM]
O=C(NCCCn1ccnc1)c1cc(-c2ccc3c(c2)OCO3)on1	-91.4*	-1.0	-3.5%
O=C(O)C1CCCNC1 (stereo not given)	-82.7*	.	?
CCOC(=O)c1cc(S(=O)(=O)N2CCN(c3ccc(OC)cc3)CC2)[nH]n1	.	.	10.2%[46 µM]
CN(C)c1ccc(-c2ccncc2)cc1	-18.4	5.6	10.6%
N#CC1=C(N)C2=C(N3CCCCC3)CCCC2C1(C#N)C#N (stereo not given)	-6.3	22.9	-3.7%
OCCNc1nc(Nc2ccccc2)nc2ccccc12	-118.9*	8.1	-5.7%
CN(C)c1ccc(-c2noc(C3CCN(S(=O)(=O)c4cccc(Cl)c4)CC3)n2)cc1	31.8	11.6	?
COc1cc(OC)cc(C(=O)Nc2c(C)nn(-c3ccccc3)c2C)c1	.	.	-4.8%[46 µM]
CC1CN(c2oc(COc3ccc(Cl)cc3Cl)nc2C#N)CC(C)O1 (stereo not given)	-100.0*	3.0	-6.8%
COc1ccc2c(c1)-c1ccccc1S(=O)(=O)N2C(C)=O	-114.2*	6.3	-4.3%
CCOC(=O)Cc1nnc(NC(=O)C(CC)Sc2nncn2C)s1 (stereo not given)	-85.3*	7.1	-14.6%
CCOC(=O)Cc1cc(=O)n2[nH]c(-c3ccccc3)cc2n1	47.0	-11.0	-2.2%
Cc1nnc(NC(=O)CSc2nnc(Cc3cccn3C)n2C)s1	-94.6*	12.2	-8.9%
CCn1c(-c2csc3ccccc23)n[nH]c1=S	?	-6.2	13.1%
CCCN1C2CCCC1CC(NC(=O)Nc1cccc(C(C)=O)c1)C2 (stereo not given)	?	-8.4	-7.3%
Cc1ccccc1OCC(=O)NNC=O	.	.	3.4%[46 µM]
O=C(COc1ccc2ccccc2c1)N1CCN(C(=O)c2ccco2)CC1	.	.	22.3%[46 µM]
CCNCC(=O)N1c2ccccc2CCc2ccc(NC(C)=O)cc21	-105.0*	-1.8	-3.0%
SMILES	PNC inhibitor	IMPase inh	LMNA splice mod
Cc1ccc(Cl)cc1N1CCN(S(=O)(=O)c2cn(C)c(C)n2)CC1	.	.	4.8%[46 µM]
O=C(CSc1ncccc1C(=O)O)NC12CC3CC(CC(C3)C1)C2	.	.	-7.9%[46 µM]
COc1ccccc1OCc1ccc(C(=O)NN)cc1	-0.7	-2.1	12.2%
COc1ccc(CNC(=O)CS(=O)(=O)c2cccc3nsnc23)cc1	.	.	10.2%[46 µM]
CC1CCCCC1n1c(=S)[nH]c2ccccc2c1=O (stereo not given)	?	8.0	?
C=CCn1c(SCC(=O)Nc2sc3c(c2C#N)CCC3)nnc1C1COc2ccccc2O1 (stereo not given)	?	0.0	-7.1%
Cc1nc(NC(=O)c2ccccc2)sc1-c1csc(Nc2ccc(Cl)cc2)n1	?	2.5	13.4%
COc1cc(NC(=O)NCCn2nnc3cc(S(=O)(=O)N(C)C)ccc32)cc(OC)c1	.	.	-2.7%[46 µM]
CC(=O)N1CCCc2cc(S(=O)(=O)N3CCC(C(=O)NCc4ccccc4)CC3)ccc21	.	.	-20.7%[46 µM]
CCCCOc1c(Br)cc(/C=N/O)cc1OCC	9.1	12.4	-1.0%
CC(=O)c1cccc(NC(=O)NC2CC3CCCC(C2)N3CC(C)C)c1 (stereo not given)	-100.0*	-4.7	-1.1%
Cc1ccc(NC(=O)/C=C/c2ccc(C)o2)c(C)c1	.	1.9	.
CC1(C)CC(NC(=O)C2CCCCC2C(=O)O)CC(C)(C)N1 (stereo not given)	-98.7*	2.1	4.9%
COc1ccc(/C=N/NC(=O)C(C)n2cnc3ccccc3c2=O)cc1 (stereo not given)	-119.3*	1.4	-4.2%
O=C(NCC(c1ccc2c(c1)OCO2)N1CCN(c2ccccc2)CC1)c1ccccc1F (stereo not given)	.	.	8.9%[46 µM]
CCOC(=O)CNC=C(C(=O)OCC)C(=O)OCC	-95.6*	-3.4[1.84 µM]	-8.4%
CCn1c(CNC(=O)Cc2ccc(OC)cc2)nnc1SCC(=O)Nc1nccs1	-19.9	10.6	-6.8%
CCN(CC)c1ccc(/C=C(/C#N)C(=O)NCc2ccccc2)o1	-90.2*	.	?
CCc1nnc(NC(=O)CSc2nnc(-c3ccoc3C)n2-c2cccc(C)c2)s1	-95.8*	-8.2	9.5%
CSc1c(CC(=O)Nc2ccccc2C(F)(F)F)n(Cc2ccccc2)c2ccccc12	-106.5*	.	12.0%
COc1ccc2cc(/C=N/NC(=O)c3c(Cl)cnn3C)c(Cl)nc2c1	-85.6*	.	-2.7%
Cc1cc(C)c(C(N)=O)c(SCC(=O)c2ccc(Cl)cc2)n1	32.8	0.7	-7.8%
Cc1cc(/C=N/n2cnnc2)c(O)c([N+](=O)[O-])c1	-118.2*	.	?
O=C(N/N=C/c1cc(Cl)ccc1O)c1ccc(Br)cc1	-106.7*	.	?
CCN(c1ccc(NC(=O)COC(=O)/C=C/c2cccs2)cc1)C(C)C	.	.	-9.4%[46 µM]
SMILES	PNC inhibitor	IMPase inh	LMNA splice mod
COc1cccc(Cn2c(CNS(=O)(=O)c3ccc(F)c(Cl)c3)nc3cccnc32)c1	.	.	24.2%[46 µM]
COC(=O)c1c(NC(=O)c2nn(C)cc2Cl)sc2c1CCCC2	-92.3*	-1.9[0.0738 µM]	-2.6%
O=C(Nc1ccc(NC(=O)c2ccco2)nc1)c1cccnc1	-100.0*	2.2	-9.7%
CC(=O)C1=C(C)NC(SCC(=O)c2ccc(-c3ccccc3)cc2)=C(C#N)C1c1cccnc1 (stereo not given)	84.1	-7.8	?
Cc1ccccc1OCC(=O)Nc1ccccc1-c1ccccc1	10.3	1.9	9.4%
Cc1cc(=O)[nH]c(SCCCOc2ccc(F)cc2)n1	23.6	0.8	9.3%
Cc1cc(C)c(NC(=O)C(C)n2c(=O)cc(C)c3c(C)nn(-c4ccccc4)c32)c(C)c1 (stereo not given)	.	.	-6.7%[46 µM]
COc1ccc(OC)c(NC(=O)CN2C(=O)c3ccccc3S2(=O)=O)c1	23.4	-11.7	12.4%
Cc1ccccc1C(=O)OCc1cc(=O)n2nc(C3CCCCC3)sc2n1	.	.	-11.8%[46 µM]
Cc1cccc(/C=N/NC(=O)C2CCCNC2=O)c1 (stereo not given)	-84.7*	.	-16.8%
COc1cccc(CNC(=O)c2ccc3c(c2)sc2nc(-c4ccccc4)cn23)c1OC	.	.	-3.2%[46 µM]
COc1ccc(-c2cn3c(n2)sc2cc(C(=O)NCC(C)c4ccccc4)ccc23)cc1 (stereo not given)	.	.	-11.1%[46 µM]
COc1ccc(Cl)cc1NC(=O)CN1c2ccccc2S(=O)(=O)c2ccccc21	.	.	-2.4%[46 µM]
Cc1noc(C)c1CN1C(=O)NC(Cc2ccccc2)(Cc2ccccc2)C1=O	-106.9*	9.2	-4.5%
N#Cc1c(NC(=O)CSc2ncn[nH]2)sc2c1CCCCC2	-116.6*	-5.8	?
CCN(CC)c1ccc(NC(=O)c2ccco2)cc1	14.7	9.8	-0.7%
C/C(=N\NC(=O)c1cccc(S(=O)(=O)Nc2ccccc2Cl)c1)c1ccco1	10.0	.	-3.0%
COc1ccc(NC(=O)N2CCCC2)cc1OC	-108.8*	5.1	-0.9%[0.0737 µM]
Cn1c(=O)c(Cc2ccccc2)c(O)c2ccccc21	-28.2	1.7	-3.8%
Cc1ccc(C(=O)OCc2cc3ccccc3[nH]c2=O)cc1	-22.6	-0.4	4.7%
O=C1C(=O)c2ccc(-c3ccccc3)cc2-c2ccccc21	-105.1*	?	?
